Results published in PubChem BioAssay (NCATS).
Inconclusive results are not listed. Activity calls are given as the source filed them. The call rests on the fitted dose curve; in most records, active means well fitted cell-killing curve with a large enough effect; inconclusive means small, poorly fitted or top-dose-only effect, or effect the other way; inactive means no such curve, though single readings can be large or run the other way.

Columns and labels:
[1] = Viability qHTS for spleen associated tyrosine kinase inhibitor (SYKi) naive MV4-11 cells (AID 1963823); further: nearly all actives have a fitted effect of over 40% in size
Method in brief: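 In this viability screen, compounds acted on SYK inhibitor naive MV4-11 cells for three days (72 hr, 37 C). Remaining viable cells were measured by CellTiter-Glo luminescence following a 10 min room-temperature development.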

[2] = Viability qHTS for spleen associated tyrosine kinase inhibitor (SYKi) drug resistant MV4-11 cells (AID 1963824); further: nearly all actives have a fitted effect of over 35% in size
Method in brief: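 CellTiter-Glo luminescence, read 10 min after reagent addition, reports viability after a 72 hr compound exposure. Cells are an MV4-11 line made resistant to SYK inhibition, seeded at 500 per well onto compound-containing plates.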
Potency means the concentration at half of the fitted maximal effect.

Structure (SMILES)	viability (% of control) [1]	viability, % of control [2]	Potency [1]	Potency [2]
C[C@@H]1O[C@@H](O[C@H]2[C@H](O)[C@@H](O)[C@H](OC(=O)[C@]34CCC(C)(C)C[C@H]3C3=CCC5[C@@]6(C)CC[C@H](O[C@@H]7O[C@H](C(=O)O)[C@@H](O)[C@H](O)[C@H]7O)C(C)(C)C6CC[C@@]5(C)[C@]3(C)CC4)O[C@@H]2CO)[C@H](O)[C@H](O)[C@H]1O (some centres not stated)	72.1% [at 9.25 µM] (inactive)	75.6% [at 9.25 µM] (inactive)	–	–
CC(C)=CCC[C@](C)(O[C@@H]1O[C@H](CO)[C@@H](O)[C@H](O)[C@H]1O)[C@H]1CC[C@]2(C)[C@@H]1[C@H](O)CC1[C@@]3(C)CC[C@H](O)C(C)(C)C3[C@@H](O[C@@H]3O[C@H](CO)[C@@H](O)[C@H](O)[C@H]3O[C@@H]3O[C@@H](C)[C@H](O)[C@@H](O)[C@H]3O)C[C@]12C (some centres not stated)	90.7% [at 9.25 µM] (inactive)	105% [at 9.25 µM] (inactive)	–	–
CC(NCCC(c1ccccc1)c1ccccc1)c1ccccc1 (configuration not stated)	–	–	13.3 µM (active)	10.6 µM (active)
C[C@@H](O)[C@H](N)C(=O)N1CCC[C@H]1C(=O)N1CCC[C@H]1C(=O)N[C@H](C(N)=O)[C@@H](C)O	90.2% [at 9.25 µM] (inactive)	81.3% [at 9.25 µM] (inactive)	–	–
O=C(Nc1ccccc1-c1cn2c(CN3CCNCC3)csc2n1)c1ccc2ccccc2n1	–	–	10.3 µM (active)	20.6 µM (active)
Cc1cn2cc(C(=O)N(C)CCO)cc(NC3CCOc4cccc(C)c43)c2n1 (configuration not stated)	–	–	inactive	inactive
C=C(C(=O)OC)C1C(O)CC2(C)C(O)CCC(=O)C2C1O (configuration not stated)	–	–	inactive	inactive
CCOC(=O)c1cnn(-c2ccccc2)c1NC(=O)c1cc2nc(-c3ccco3)cc(C(F)(F)Cl)n2n1	–	–	inactive	inactive
COc1c2c(c(C)c3c1C(=O)OC3)O[C@@]1(C)CC(O)C(C(C)(C)O)[C@](C)(CCC(=O)O)[C@H]1C2 (some centres not stated)	–	–	7.96 µM (active)	7.09 µM (active)
CC1(C)CC2C3=CCC4C5(C)CCC(OC6OC(C(=O)O)C(O)C(O)C6OC6OC(CO)C(O)C(O)C6OC6OC(CO)C(O)C(O)C6O)C(C)(CO)C5CCC4(C)C3(C)CCC2(C)C(OC2OCC(O)C(OC3OC(CO)C(O)C(O)C3O)C2O)C1O (configuration not stated)	96.2% [at 9.25 µM] (inactive)	112% [at 9.25 µM] (inactive)	–	–
C=CC1(C)C=C2C(=O)CC3C(C)(C)CCCC3(C(=O)O)C2(O)CC1 (configuration not stated)	–	–	inactive	inactive
CC1CCCC[C@H]2C(=O)C=C[C@H](O)[C@@H]2CC(=O)O1 (some centres not stated)	–	–	0.731 µM (active)	0.731 µM (active)
CCN1CCN(Cc2ccc(C(=O)Nc3ccc(C)c(Oc4ccc5c(c4)CC(=O)N5)c3)cc2C(F)(F)F)CC1	–	–	5.8 µM (active)	8.2 µM (active)
C[C@@H]1C(=O)O[C@H](C)[C@H]1CC(=O)[C@](C)(O)[C@H]1CC[C@@]2(O)C3=CC(=O)[C@@H]4C[C@@H](O)[C@@H](O)C[C@]4(C)C3CC[C@]12C (some centres not stated)	–	–	inactive	inactive
C[C@@H](OC(=O)/C=C/c1ccc(O)cc1)C1=C[C@]2(C=C[C@@H]3C(C(=O)O)=CO[C@@H](O[C@@H]4O[C@H](CO[C@@H]5O[C@H](CO)[C@@H](O)[C@H](O)[C@H]5O)[C@@H](O)[C@H](O)[C@H]4O)[C@@H]32)OC1=O	–	–	inactive	inactive
C/C(=C\CCC(C)(O)c1ccc(C)cc1)C(=O)O (configuration not stated)	–	–	inactive	inactive
Cc1cc(O)cc(Oc2cc(C)c(C(=O)O)c(O)c2)c1	–	–	inactive	inactive
COc1cc2c(cc1-c1c(C)noc1C)ncc1[nH]c(=O)n(C(C)c3ccccn3)c12 (configuration not stated)	–	–	0.326 µM (active)	0.366 µM (active)
O=C(/C=C/c1ccccc1)OC[C@H]1O[C@@H](OC(=O)c2cc(O)c(O)c(O)c2)[C@H](O)[C@@H](O)[C@@H]1O	–	–	inactive	inactive
O=C(O[C@H]1[C@@H]2C=CO[C@@H](O[C@@H]3O[C@H](CO)[C@@H](O)[C@H](O)[C@H]3O)[C@@H]2[C@@]2(CO)O[C@@H]12)c1ccc(O)cc1	–	–	inactive	inactive
c1ccc(-c2cc(CCC3CCNCC3)c3ccccc3n2)cc1	–	–	7.42 µM (active)	6.61 µM (active)
CC(C)=CCC/C(C)=C/CC/C(C)=C/COC1OC(COC2OCC(OC3OCC(O)C(O)C3O)C(O)C2O)C(O)C(OC2OC(C)C(OC3OC(C)C(OC4OCC(OC5OC(C)C(O)C(O)C5O)C(O)C4O)C(O)C3O)C(O)C2O)C1O (configuration not stated)	70.7% [at 9.25 µM] (inactive)	96.7% [at 9.25 µM] (inactive)	–	–
COc1cc(-c2ncn(/C=C\C(=O)OC(C)C)n2)cc(C(F)(F)F)c1	–	–	0.103 µM (active)	0.164 µM (active)
CC(C)CC1(C(=O)OCc2ccc(O[C@@H]3O[C@H](CO)[C@@H](O)[C@H](O)[C@H]3O)cc2)CC(=O)OC(C(=O)O)CC(=O)OCC2OC(O1)C(OC(=O)/C=C/c1ccc(O)cc1)C(O)C2O (some centres not stated)	90.4% [at 9.25 µM] (inactive)	89.5% [at 9.25 µM] (inactive)	–	–
Clc1ccc2c(c1)N=C(N1CCNCC1)c1ccccc1N2	–	–	20.6 µM (active)	20.6 µM (active)
CC(C)Oc1ccc(C(=O)NC(CNC(=O)CN(C)C)Cc2ccc(-c3cn4cccc(C(C)O)c4n3)cc2)cc1Cl (configuration not stated)	–	–	0.13 µM (active)	0.082 µM (active)

Structure (SMILES)	viability (% of control) [1]	viability, % of control [2]	Potency [1]	Potency [2]
Nc1nccc2c1ncn2[C@@H]1C=C(CO)[C@@H](O)[C@H]1O	–	–	0.166 µM (active)	0.209 µM (active)
C=C(C)C1CCC(C)C12CC(O)C1(C)OC1C2OC(=O)C(N)CCC(=O)O (configuration not stated)	–	–	inactive	inactive
COc1cc(/C=C/C(=O)O[C@H]2[C@H](O)[C@@H](CO)O[C@@]2(CO)O[C@H]2O[C@H](CO)[C@@H](O)[C@H](O)[C@H]2O)cc(OC)c1O	–	–	inactive	inactive
C/C=C1/[C@H](O[C@@H]2O[C@H](CO)[C@@H](O)[C@H](O)[C@H]2O)OC=C(C(=O)OC)[C@H]1CC(=O)O[C@@H]1O[C@H](CO)[C@@H](O)[C@H](O)[C@H]1O	–	–	inactive	inactive
COC1CC(=O)C23C(=O)NC(Cc4c[nH]c5ccccc45)C2C(C)C2(C)OC2C3/C=C/CC(C)CC1O (configuration not stated)	–	–	3.99 µM (active)	4.47 µM (active)
CC[C@@H]1C[C@]1(NC(=O)[C@@H]1C[C@@H]2CN1C(=O)[C@H](C(C)(C)C)NC(=O)OCC(C)(C)CCCCc1cccc3c1CN(C3)C(=O)O2)C(=O)NS(=O)(=O)C1CC1	–	–	20.6 µM (active)	18.4 µM (active)
CCC1=C(C)C(=O)C(C)CC12C(=O)CCC2C(=O)O (configuration not stated)	–	–	inactive	inactive
C=C(C)C(=O)O[C@H]1C[C@@](C)(O)C(=O)CC(O)/C(C)=C\[C@H]2OC(=O)C(=C)[C@H]12 (some centres not stated)	–	–	1.61 µM (active)	2.02 µM (active)
O=C(N/N=C/c1ccccc1O)c1ccncc1	–	–	0.944 µM (active)	0.75 µM (active)
CC(C)c1cc2c(c(O)c1O[C@@H]1O[C@H](CO)[C@@H](O)[C@H](O)[C@H]1O)CC1(O)CCC(O)C(C)(C)C1CC2 (some centres not stated)	–	–	inactive	inactive
CC(CCC1(O)OC2CC3C4CCC5CC(O[C@@H]6O[C@H](CO)[C@@H](O)[C@H](O)[C@H]6O[C@@H]6OC[C@@H](O)[C@H](O)[C@H]6O)C(O)CC5(C)C4CCC3(C)C2C1C)CO[C@@H]1O[C@H](CO)[C@@H](O)[C@H](O)[C@H]1O (some centres not stated)	83.1% [at 9.25 µM] (inactive)	86.8% [at 9.25 µM] (inactive)	–	–
COC1=Cc2c(nc3n(c2=O)C(C)C(=O)NC3(O)C(C)C)OC=C1 (configuration not stated)	–	–	inactive	inactive
CC1(C)CC[C@]2(C(=O)O)CC[C@]3(C)C(=CCC4[C@@]5(C)C[C@@H](O)[C@H](O)C(C)(C)C5CC[C@]43C)[C@@H]2[C@@H]1O (some centres not stated)	–	–	inactive	inactive
CC1OC2O[C@H]3[C@@H](OCC(O)[C@H]3O)OC(=O)C34CCC(C)(C)CC3C3=CCC5C6(C)CC(O)C(OC7OC(CO)C(O)C(O)C7O[C@@H]7OC[C@H](OC(=O)CC(C)(O)CC(=O)OC1C(OC1OCC(O)C(O)C1O)C2O)[C@@H](O)[C@H]7O)C(C)(CO)C6CCC5(C)C3(C)CC4 (some centres not stated)	–	–	8.93 µM (active)	7.09 µM (active)
O=C(Nc1nc2ccc([N+](=O)[O-])cc2s1)C1CCCCC1	–	–	20.6 µM (active)	18.4 µM (active)
CC1CCC2(C(=O)OC3OC(CO)C(O)C(O)C3O)CCC3(C)C(=CCC4C5(C)CC(O)C(O)C(C)(C(=O)O)C5CCC43C)C2C1(C)O (configuration not stated)	–	–	inactive	inactive
O=c1nc(-c2ccccn2)sc2ccccc12	–	–	1.84 µM (active)	2.59 µM (active)
Cc1ccc(C2(COC(=O)C(C)C)CO2)c(OC(=O)C(C)C)c1 (configuration not stated)	–	–	1.8 µM (active)	2.02 µM (active)
CC1=CC(=O)CC(C)(C)C1CO[C@@H]1O[C@H](CO)[C@@H](O)[C@H](O)[C@H]1O (some centres not stated)	–	–	inactive	inactive
COCC(c1ccc(C(F)(F)F)cc1)N1CCN(C2(C)CCN(C(=O)c3c(C)ncnc3C)CC2)CC1C (configuration not stated)	–	–	inactive	inactive
Cc1occc(=O)c1O[C@@H]1O[C@H](COC(=O)CC(C)(O)CC(=O)O)[C@@H](O)[C@H](O)[C@H]1O (some centres not stated)	–	–	inactive	inactive
CCN(CCN(C)C)C(=O)CNCc1cc(C(N)=O)ccn1	–	–	inactive	inactive
C=C[C@@]12COC(=O)C(=C)C1[C@@H](O)[C@H](C(=C)C(=O)OC)[C@@H](OC(=O)C(=C)CO)C2 (some centres not stated)	–	–	1.78 µM (active)	1.59 µM (active)
Fc1ccccc1CNCc1ccc(-c2ccnc3[nH]ccc23)cc1	–	–	5.17 µM (active)	9.2 µM (active)
CCCN(CCC)C(=O)C1=Cc2ccc(-c3ccc(C(=O)N4CCCC4)cc3)cc2N=C(N)C1	–	–	8.33 µM (active)	4.17 µM (active)
